# Assay results taken from PubChem BioAssay AID2599 (Sanford-Burnham Center for Chemical Genomics, 2010).
# Screen size: about 330,000 compounds; about 5,800 (1.8%) were called active.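 The calls were made as follows: active = inhibition above about 50% at the single tested dose (limit read from the data); inactive = the rest.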 The list comes from a sample in which actives are over-represented; it also holds similar structures and randomly drawn compounds.
# Target: Sentrin-specific protease 6 (Homo sapiens) (UniProt Q9GZR1)
# Test: inhibition of human SENP6 catalytic domain – biochemical, luminescence, uHTS, primary screen (AID 2599);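 also: plate controls were DMSO wells with enzyme for no effect and DMSO wells lacking enzyme for full effect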
# Conditions: Recombinant SENP6 catalytic domain, aminoluciferin luminescence; at 10 µM; stronger effect = higher value
# Sequence of Sentrin-specific protease 6 (Homo sapiens) (Q9GZR1 628-1112 limits assumed): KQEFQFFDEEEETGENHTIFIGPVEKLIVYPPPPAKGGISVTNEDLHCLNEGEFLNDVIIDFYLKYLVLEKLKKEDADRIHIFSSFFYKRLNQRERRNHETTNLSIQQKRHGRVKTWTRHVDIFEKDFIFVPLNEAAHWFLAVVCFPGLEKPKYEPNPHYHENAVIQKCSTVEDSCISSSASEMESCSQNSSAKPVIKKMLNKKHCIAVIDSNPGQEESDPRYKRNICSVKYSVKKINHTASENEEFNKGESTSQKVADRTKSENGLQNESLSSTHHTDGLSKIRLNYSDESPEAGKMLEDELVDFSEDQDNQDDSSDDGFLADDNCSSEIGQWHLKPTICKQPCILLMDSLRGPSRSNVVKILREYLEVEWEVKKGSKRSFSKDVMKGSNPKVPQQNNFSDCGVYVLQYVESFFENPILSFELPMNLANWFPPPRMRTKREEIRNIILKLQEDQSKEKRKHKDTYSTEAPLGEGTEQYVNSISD
row,SMILES,inhibition
1,CCS(=O)(=O)Nc1ccc(C(=O)NCCSc2ccccc2)cc1,11.9% (inactive)
2,CC(C)CN(C(=O)COC(=O)c1ccc2ccccc2c1)c1c(N)n(Cc2ccccc2)c(=O)[nH]c1=O,-9.38% (inactive)
3,O=C(Nc1ccncc1)c1ccc([N+](=O)[O-])cc1Cl,-18.8% (inactive)
4,Fc1ccc2nc(Nc3nc4c(s3)CCCC4)sc2c1,34.4% (inactive)
5,COc1ccc(N2CCN(CCCNC(=O)C3CCN(S(=O)(=O)N4CCOCC4)CC3)CC2)cc1,8.09% (inactive)
6,Cc1ccc(C(=O)NNC(=O)c2ccc3c(c2)OCCO3)cc1,16.5% (inactive)
7,COc1ccccc1N=C(C)C1=C(O)COC1=O,-35% (inactive)
8,CC(C)n1c(COc2ccccc2)nc2ccccc21,-4.84% (inactive)
9,O=C(CCCN1C(=O)/C(=C/c2ccccc2)SC1=S)Nc1ccc(O)cc1,21.3% (inactive)
10,CC(C)OC(=O)C(C#N)c1nc2ccccc2nc1N1CCN(Cc2ccccc2)CC1 (stereo not drawn),6.5% (inactive)
11,Fc1ccc2nc(N3CCCCC3)sc2c1,89.5% (active)
12,Cc1ccc(NC(=O)CCOc2ccccc2)cc1S(=O)(=O)Nc1ccccc1Cl,1.1% (inactive)
13,COc1ccc2nc(NC(=O)NC3CCCCC3)sc2c1,0.352% (inactive)
14,CN(C(=O)c1cc2c(=O)n3ccccc3nc2s1)C1CCCCC1,-20.3% (inactive)
15,O=c1[nH]c(CN2CCOCC2)nc2cc(Cl)ccc12,0.886% (inactive)
16,COC(=O)c1sc(NC(=O)c2ccc(OC)cc2OC)nc1C,74% (active)
17,O=C(COC(=O)c1ccc(F)cc1)Nc1ccc2c(c1)OCO2,-6.02% (inactive)
18,Cc1ccc(N2C(=O)C3C4C=CC(CC4)C3C2=O)cc1Cl (stereo not drawn),14.5% (inactive)
19,CC(C)CC(=O)N/C(N)=N/c1nc2ccccc2s1,29.7% (inactive)
20,Oc1ccccc1-c1cc(-c2ccc(Cl)cc2)n[nH]1,89.2% (active)
21,CN(C)/C=C(\C#N)C(=O)c1cccnc1Oc1cccc(F)c1,-2.99% (inactive)
22,CSc1cccc(NC(=O)CSc2ccccc2)c1,-11% (inactive)
23,CCOC(=O)C(NS(=O)(=O)c1ccc(C)cc1)(C(F)(F)F)P(=O)(OCC(C)C)OCC(C)C (stereo not drawn),8.36% (inactive)
24,CCS(=O)(=O)c1ccc(C(=O)NC)c(Cl)c1Cl,5.83% (inactive)

row,SMILES,inhibition
1,CC1(C)CC(=O)C2=C(C1)NCN(CCCN1CCOCC1)C2,1.73% (inactive)
2,COc1ccc(C2CC(c3cccs3)=NN2c2ccccc2)cc1 (stereo not drawn),-18.7% (inactive)
3,COc1cc(NC(=S)N2CCCC(C)C2)c(OC)cc1Cl (stereo not drawn),1.77% (inactive)
4,Cc1oc2c(c1C(=O)N1CCOCC1)C(=O)c1ccccc1C2=O,68.9% (active)
5,Nc1ccc2nn(-c3ccc(Cl)cc3)nc2c1,95% (active)
6,Cc1nc2nc(CSc3nc4ccccc4s3)cc(=O)n2[nH]1,-34.9% (inactive)
7,Cc1cc(C(=O)N2CCC(C(=O)O)CC2)c(C(F)(F)F)o1,-4.3% (inactive)
8,CCN(CC)c1ccc(C(=O)N/N=C/c2ccc(N3CCOCC3)cc2)cc1,-7.9% (inactive)
9,COc1ccc(CCNC(=O)COC(=O)Cc2ccccc2F)cc1,0.819% (inactive)
10,CCCc1cc(C(=O)Nc2ccc(C(=O)OC)cc2)cs1,-4.63% (inactive)
11,COc1cccc(-n2nc(C(=O)N3CCN(Cc4ccccc4)CC3)c3ccccc3c2=O)c1,-0.104% (inactive)
12,CC(C)Cc1cc(C(=O)Nc2cc(Br)ccc2O)no1,58.1% (active)
13,CCOC(=O)c1c(/N=C/c2cc(C)ccc2O)sc2c1CCC2,6.68% (inactive)
14,O=C(COC(=O)c1cc(S(=O)(=O)N2CCOCC2)ccc1F)NC1CC1,-2.29% (inactive)
15,COCCNc1nnc(SCC(=O)NNC(=O)c2ccco2)s1,0.175% (inactive)
16,CCN1CCN(C(=O)/C=C\C(=O)O)CC1,-13.9% (inactive)
17,Cc1cc(C)nc(-n2nc(C)cc2NC(=O)c2ccc(F)cc2F)n1,6.48% (inactive)
18,CC(=C/c1ccccc1)/C=N/NC(=O)c1cc(C)oc1C,90.1% (active)
19,Oc1ccc(N=Nc2nccs2)c(O)c1,87.3% (active)
20,O=C(CCC(=O)c1cccs1)Nc1nc2ccccc2s1,-6.28% (inactive)
21,CC(C)n1cnc2c(NCc3ccccc3)cc(OCC3CCN(C)CC3)cc21,77.9% (active)
22,Cc1ccc(NC(=O)[C@H](Cc2ccccc2)NC(=O)C2CCNCC2)cc1,-5.94% (inactive)
23,Nc1ccc(-c2nnc(-c3ccccc3)o2)cc1,61.5% (active)
24,O=C(Cc1ccccc1)Nc1c(Cl)ccc2nsnc12,-21.2% (inactive)
